Out of some 52,000 compounds screened, about 4,300 (8.3%) were called active. Many of the other results were omitted from the sample, so actives are more common in it than they were. A number with no mark means an inactive call. Rule as the data show it: active = survival mostly below about 52% (no sharp cut-off); inactive = mostly above about 56%.
tested on: DeltatarO mutant; assay: growth inhibition of S. aureus wild type versus tarO mutant, primary screen, teichoic acid synthesis inhibitors, RN4220, OD600 (AID 463173); conditions: OD600, 18 h, stronger effect = lower value, screened at 18.75 µg/mL (by protocol)

SMILES | survival
O=C(NCc1ccccc1Cl)NCc1noc2ccccc12 | 45%
Cc1ccc(Nc2ncc(C(=O)Nc3ccc(F)cc3F)c3ccccc23)cc1Cl | 37% (active)
O=C(NC1(C(F)(F)F)NC(=O)N(CCc2ccccc2)C1=O)c1ccccc1F (centres undefined) | 76%
CCCCCCSc1n[nH]c(=O)[nH]c1=O | 78%
CCCn1c(-c2ccc(F)cc2)cnc1SCC(=O)N1CCCCC1C (centres undefined) | 74%
NC(=O)CSc1nc2c(oc3ccccc32)c(=O)n1-c1ccccc1F | 59%
CCc1ccc(NC(=O)Cn2c(=O)c3cc(Cl)ccc3n3nncc23)cc1 | 80%
O=C(CSc1oc(-c2ccc(F)cc2)nc1S(=O)(=O)c1ccccc1)c1ccc(Cl)cc1 | 55%
Cc1cc(C)cc(Oc2c(C(F)(F)F)oc3cc(OCC(=O)NC4CCCCC4)ccc3c2=O)c1 | 110%
Cc1cccc(-c2nc(CS(=O)CC(=O)NCc3ccc(Cl)cc3)c(C)o2)c1 (centres undefined) | 61%
CCc1ccccc1NC(=O)Cn1cc(C(=O)c2ccc(Cl)cc2)c(=O)c2ccc(C)nc21 | 78%
COc1ccc(C2(C(=O)O)CCCC2)cc1OC | 107%
CC(CNC(=O)C1CCN(Cc2cc3ccccc3n2Cc2ccccc2)CC1)c1ccccc1 (centres undefined) | 47% (active)
CCOc1ccc(NC(=O)CC2Nc3cccc4cccc(c34)NC2=O)cc1 (centres undefined) | 37% (active)
CCNC(=O)CC1C(=O)N(c2ccc(C)cc2)C(=O)N1CCC(C)C (centres undefined) | 91%
COc1cc(C)ccc1OCCSc1nc2ccc(NC(=O)c3ccco3)cc2s1 | 62%
COc1ccc(NC(=O)CCn2c(=O)c3cccn3c3cccnc32)cc1Cl | 85%
COc1ccc(CN(C(=O)c2ccco2)c2ccccc2)cc1 | 96%
Cc1cccc(N2CCN(c3nc4ccc(C(=O)c5ccccc5)cc4n4cnnc34)CC2C)c1 (centres undefined) | 76%
COc1cccc(CNC(=O)CN2C(=O)N(c3ccc(C)cc3C)S(=O)(=O)c3ccccc32)c1OC | 65%
COc1ccc(OCc2nnc(SCC(=O)NCc3ccco3)o2)cc1 | 85%
Clc1cccc(CSc2nc(NCCc3ccccc3)c3ccccc3n2)c1 | 102%
Cc1ccc(NC(=O)C2CCCN(S(=O)(=O)c3ccc4c(c3)oc(=O)n4C)C2)cc1Cl (centres undefined) | 76%

SMILES | survival
CCc1ccc(NC(=O)c2ccc3oc(=O)n(Cc4ccccc4)c3c2)cc1 | 6% (active)
O=C(Nc1ccc(C(F)(F)F)cc1)C1CCC(CNS(=O)(=O)c2cccc3nsnc23)CC1 (centres undefined) | 49%
CC(C)c1nnc(NC(=O)c2nc(S(=O)(=O)Cc3ccccc3)ncc2Cl)s1 | 46%
O=C(Nc1nnc(N2CCCCCC2)s1)Nc1cc(F)ccc1F | 103%
O=C(CCSCCc1ccccn1)Nc1cc(F)ccc1F | 79%
O=C(NC1CC(=O)N(c2ccccc2)C1)C(c1ccccc1)c1ccccc1 (centres undefined) | 89%
CCN(CC)c1ccc2cc(C(=O)Nc3ccc(NC(C)=O)cc3)c(=O)oc2c1 | 94%
CC(=O)N1CCc2nc3sc(C(=O)Nc4ccc(Cl)cc4F)c(N)c3c(C(F)(F)F)c2C1 | 75%
Cc1ccc(NC(=O)Cn2c(=O)n(-c3ccccc3)c(=O)c3ccc(C(=O)NCc4ccc5c(c4)OCO5)cc32)cc1 | 114%
CC(C)(C)OC(=O)N1CCC(c2c(C(=O)NC3CCN(Cc4ccccc4)CC3)cnn2-c2ccc(F)cc2F)CC1 | -2% (active)
CCOC(=O)c1cc(-c2ccccc2)nn1Cc1ccccc1 | -12% (active)
CCc1ccc(OCC(=O)Nc2ccc3oc(-c4ccc(OC)cc4)nc3c2)cc1 | 62%
CCOc1ccc(NC(=O)CSc2nccn2Cc2ccco2)cc1 | 91%
N#CC1=C(N)OC2=C(C(=O)CCC2)C12C(=O)Nc1ccc(F)cc12 (centres undefined) | 93%
CCOC(=O)c1ccc(NC(=O)c2noc3c2CCCC3)cc1 | 0% (active)
Cc1ccc(-c2nc(NC(=O)CSc3nc(C)nc4sc5c(c34)CCCC5)ns2)cc1 | 53%
CC(C)c1ccc(Nc2c(-c3ccco3)nc3ccccn23)cc1 | 42%
COc1ccc(NC(=O)CC2C(=O)N(c3ccc(OC)cc3)C(=O)N2Cc2ccc(OC)c(OC)c2)cc1 (centres undefined) | 131%
COc1cccc(OC)c1C(=O)Nc1cccc(-c2nc3cc(C)cc(C)c3o2)c1 | 68%
CCOc1ccc(CNC(=O)Cn2nc(C)n3cccc3c2=O)cc1 | 101%
Cc1c(CCNC(=O)c2ccc(C(C)(C)C)cc2)sc2nc(-c3ccc(F)cc3)nn12 | 82%
COc1ccc2nc(N(Cc3cccnc3)C(=O)c3ccc(Cl)cc3)sc2c1 | 89%
Cc1cccc(N2CCN(C(=O)c3ccc(NC(=O)c4nsc5ccccc45)cc3)CC2)c1C | 76%

SMILES | survival
Cc1cccn2c(=O)c(/C=C(\C#N)c3nc4ccccc4n3C)c(Oc3ccc(Br)cc3)nc12 | 69%
CC(=O)c1ccc(NS(=O)(=O)c2c(C)nc3scc(C)n3c2=O)cc1 | 88%
O=C1c2ccccc2C(=O)C1(O)N1CCOCC1 | 85%
O=S(=O)(c1ccccc1)N1CCC(n2cnc3ccccc32)CC1 | 78%
CCOc1ccc(CCNC(=O)c2cn(C)c3ccc(S(=O)(=O)N4CCCCC4)cc3c2=O)cc1OCC | 101%
Cc1ccn2c(Nc3c(C)cccc3C)c(-c3ccsc3)nc2c1 | 35% (active)
COC(=O)COc1ccc(C2C(C(=O)OC)=C(C)NC3=C2C(=O)c2ccccc23)cc1OC (centres undefined) | 29% (active)
Cc1ccc(CNC(=O)Cn2c(=O)ccc3cc(S(=O)(=O)N4CCC(C)CC4)ccc32)cc1 | 37% (active)
CCN(CC)S(=O)(=O)c1cccc(C(=O)Nc2ccccc2C(=O)Nc2ccc(OC)cc2)c1 | 78%
COC(=O)c1sccc1S(=O)(=O)N(CC(=O)Nc1cc(C)cc(C)c1)c1ccc(Cl)cc1 | 88%
CCn1c(C(=O)Nc2c(C)cccc2C)cc2sc(Cl)cc21 | 60% (active)
CC1(C)OC(=O)C(=C2CCCCCN2)C(=O)O1 | 99%
Cc1ccc(-n2c(=O)c3c(cnn3C)n(CC(=O)Nc3cccc(C)c3)c2=O)cc1 | 64%
CCOC(=O)c1ccc(CN(Cc2ccccc2C)S(=O)(=O)c2ccc(F)c(C(=O)Nc3cccc(OC)c3)c2)cc1 | 75%
CC(C)Oc1ccc(CNC(=O)Nc2ccc3c(c2)N(C)C(=O)c2ccccc2S3)cc1 | 94%
CN(Cc1ccccc1)C(=O)C1CCN(S(C)(=O)=O)CC1 | 80%
Fc1ccc(Nc2c3c(nc4ccccc24)CCC3)cc1 | 69%
O=C(COc1ccccc1-c1nc(-c2ccccc2)no1)Nc1cccc([N+](=O)[O-])c1 | 34% (active)
CCOC(=O)c1ccc(NC(=O)C(CC)Sc2nc3ccncc3[nH]2)cc1 (centres undefined) | 128%
COC(=O)CC1Oc2ccc(Cl)cc2-n2cc(-c3ccc(F)cc3)nc21 (centres undefined) | 90%
Cc1ccccc1NS(=O)(=O)c1ccc2[nH]c3c(c2c1)CCCCC3 | 89%
CCOC(=O)c1ccc(N2C(=O)c3n[nH]c(C)c3C2c2ccc(CC)cc2)cc1 (centres undefined) | 78%
CC1C(C(=O)Nc2ccccc2)CCCC1(C)C(=O)O (centres undefined) | 80%

SMILES | survival
COc1ccc(OC)c(/C=N/c2ncn[nH]2)c1 | 101%
COc1cc(-c2cc3n(C)c(C)c(CCC(=O)O)c(=O)n3n2)cc(OC)c1OC | 94%
Cc1c(C(=O)N(Cc2ccco2)Cc2ccccc2Cl)oc2ccc(F)cc12 | 42% (active)
Cc1coc2cc3oc(=O)c(CCC(=O)NCc4ccccc4Cl)c(C)c3cc12 | 66%
O=C(Cn1c(=O)c(CNc2ccccc2)cc2cc3c(cc21)OCCO3)Nc1ccccc1Cl | 131%
CCn1c(CNC(=O)C23CC4CC(CC(C4)C2)C3)nnc1SCC(=O)Nc1ccc(C)cc1 | 60%
CCCCC(=O)N1CC(=O)Nc2ccc(F)cc2C1c1ccc(F)cc1 (centres undefined) | 60%
COc1ccc(C)cc1NS(=O)(=O)c1ccc2c(c1)[C@H]1C=CC[C@H]1[C@@H](c1cccc(Cl)c1)N2 | 57%
COc1cc(OC)cc(C(=O)Nc2c(C(=O)Nc3ccc(F)cc3)oc3ccccc23)c1 | 62%
COc1cccc(C(=O)NCC(c2ccc(N(C)C)cc2)N2CCc3ccccc32)c1 (centres undefined) | 144%
O=C(Nc1ccc2nc(SCCOc3ccccc3Cl)sc2c1)c1ccc2c(c1)OCO2 | 68%
Cc1cc(N2CCC(C)CC2)nc2ccc(NC(=O)Cc3ccccc3Br)cc12 | 46% (active)
O=C(CC(c1ccccc1)c1ccccc1)N1CCN(c2ccccn2)CC1 | 72%
CCCCN(Cc1ccccc1)C(=O)CN(C)S(=O)(=O)c1ccc2c(c1)c(=O)n(C)c(=O)n2C | 128%
COc1ccccc1CNc1nc2ccccc2c2nc(-c3cccnc3)nn12 | 48% (active)
CC(C)c1cnc2c(c1SCC(=O)Nc1cccc(F)c1)c(=O)n(C)c(=O)n2C | 81%
Cc1cc(C)nc(NCC(C)c2ccccc2)n1 (centres undefined) | 81%
COc1ccc(-c2cn3c(n2)sc2cc(C(=O)NCCc4ccc(OC)cc4OC)ccc23)cc1 | 65%
COc1ccc(-n2nc(C(=O)NCCc3cccc(C)c3)c3c4ccccc4n(C)c3c2=O)cc1Cl | 89%
CC(C)c1ccc(Nc2c(-c3ccc(N(C)C)cc3)nc3cnccn23)cc1 | 43% (active)

From PubChem BioAssay AID463173 (ICCB-Longwood Screening Facility, Harvard Medical School, 2010)
